ELG1 repair inh: blocks ELG1-dependent DNA repair in HEK293T cells. Potency, µM (doses to about 46.1 µM), inactives show at the highest dose activity change, negative = inhibition, hits mostly inhibitors. 330,000 compounds, 2.3% hits. HEK293T ELG1-luciferase reporter, luminescence, 16 h; DNA damage induced by 5-fluorouridine; also: % is scaled to controls: 0 for no effect and ±100 for the full control effect; nearly all actives have a fitted effect of over 55% in size
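Cells (2,000 per well) received 5-fluorouridine plus test compound or DMSO and were incubated 16 hr at 37 °C, 5% CO2. Luciferase activity was read by luminescence 30 min after ONE-Glo addition; signal suppression marked inhibition of damage-induced ELG1 function.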
SMN2 splice up: increases expression of the SMN2 splice variant | 210,000 compounds, 2.8% hits | Potency, µM (top dose mostly 46.1 µM), for inactives: at the highest dose activity change, positive = activation, most hits filed as activators | HEK293 SMN2-luciferase splicing reporter, luminescence, 30-36 h; also: % of control where 0% means no effect; nearly all actives have a fitted effect of over 55% in size
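HEK293 cells carry an SMN2 […]–luciferase reporter in which exon 7 inclusion puts luciferase in frame. Cells were plated 10-12 h before compound addition, then incubated 30-36 h at 37C. ONE-Glo luminescence was read; sodium butyrate at 4.5 mM final served as control.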
ELG1 genotoxic: genotoxicity induction in ELG1-luciferase HEK293T cells; HEK293T ELG1-luciferase reporter, luminescence, 16 h; Potency, µM (series often up to 46 µM), inactives show at the highest dose activity change, positive = activation, most hits filed as activators; 330,000 compounds, 1.3% hits; also: % of control where 0% means no effect; nearly all actives have a fitted effect of over 60% in size
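Cells (2,000/well) expressing the ELG1-luciferase fusion are dosed by pin tool and kept 16 hr at 37 °C, 5% CO2. Signal comes from ONE-Glo luciferase reagent after 30 min at room temperature.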
FLuc modulator: firefly luciferase modulation, counter-screen for miR-21 project. P08659. purified FLuc, Km substrates, luminescence inhibition. Potency, µM (highest dose often 57.5 µM), without a hit: top-dose activity change, negative = inhibition, hits mostly inhibitors. 360,000 compounds, 6.9% hits;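 also: plate controls were vehicle for no effect and reference inhibitor for full effect; nearly all actives have a fitted effect of over 55% in size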
Target sequence (P08659 whole entry, looked up): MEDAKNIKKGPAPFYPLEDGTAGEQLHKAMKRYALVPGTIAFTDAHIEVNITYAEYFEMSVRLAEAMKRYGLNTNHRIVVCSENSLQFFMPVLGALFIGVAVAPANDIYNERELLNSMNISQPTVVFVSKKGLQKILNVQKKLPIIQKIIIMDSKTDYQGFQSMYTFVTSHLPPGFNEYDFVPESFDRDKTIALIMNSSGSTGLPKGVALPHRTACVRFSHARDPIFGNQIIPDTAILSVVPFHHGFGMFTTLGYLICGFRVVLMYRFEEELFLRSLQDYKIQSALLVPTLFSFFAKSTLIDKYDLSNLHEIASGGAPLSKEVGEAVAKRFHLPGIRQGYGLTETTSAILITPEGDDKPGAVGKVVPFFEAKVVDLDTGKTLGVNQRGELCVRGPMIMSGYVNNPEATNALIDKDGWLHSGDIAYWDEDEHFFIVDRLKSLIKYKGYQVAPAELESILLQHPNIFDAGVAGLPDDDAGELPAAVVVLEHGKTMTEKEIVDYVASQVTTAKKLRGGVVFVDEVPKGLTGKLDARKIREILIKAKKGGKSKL
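Purified P. pyralis luciferase (10nM final) with 10uM D-luciferin and 10uM ATP (Km levels) in 50mM Tris acetate pH 7.5, 10mM Mg acetate, 0.01% Tween-20, 0.05% BSA; qHTS 6-point titration, ~60 µM downward; luminescence read.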
NPC1 prom act: NPC1 promoter activation; Huh7 NPC1 promoter luciferase reporter, 24 h; Potency, µM (top dose mostly 9.22 µM), inactives show at the top dose activation, actives largely listed as activators; 320,000 compounds, 2.4% hits; AID 485313; also: % of control where 0% means no effect; nearly all actives have a fitted effect of over 60% in size
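Luminescence from an NPC1 promoter-driven luciferase reporter in stably transfected Huh7 cells was measured after 24 h compound treatment at 37 °C, followed by 10 min ambient incubation with luciferase detection reagent.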
Rab9 promoter act: activates the Rab9 promoter. Huh7 Rab9 promoter-luciferase reporter, luminescence, 24 h. Potency, µM (titrated, usually from 9.22 µM), without a hit: at the top dose activation, negative = inhibition, usual class: activators. 320,000 compounds, 2.8% hits. AID 485297; also: % of control where 0% means no effect; nearly all actives have a fitted effect of over 60% in size
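Luminescence read-out: Huh7 cells stably expressing Rab9-luciferase, treated 24 h with compound at 37 °C, then lysed with luciferase reagent for 10 min at ambient before reading.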
Starred values were filed as active, the others as inactive; ? = inconclusive; . = no result shown. This is a sample that favours compounds with a hit; in the whole collection about 9.2% have one here. Calls follow the shape of the dose curve; as a rule, active = well fitted curve in the direction sought with a large enough effect; inconclusive = small, poorly fitted or top-dose-only effect, or another doubt; inactive = no such curve, though single readings can be large; an effect the other way counts as inactive or inconclusive. Potency is read from the fitted curve at half-maximal effect.

SMILES | ELG1 repair inh | SMN2 splice up | ELG1 genotoxic | FLuc modulator | NPC1 prom act | Rab9 promoter act
CC1(C)CC(=O)C=C(NCCN2CCN(C(=S)Nc3ccccc3)CC2)C1 | 7% | . | 2% | 2% | -4% | 11%
CC(=O)c1ccc(NC(=O)c2ccc(CNc3c(N4CCCC4)c(=O)c3=O)cc2)cc1 | -7% | . | -1% | ? | -3% | 2%
Cc1c(C(=O)NC(C)c2ccncc2)oc2ccccc12 (stereo unspecified) | 10% | -21% | -1% | -1% | -1% | 0%
Cn1cccc1/C=N/NC(=O)c1ccccn1 | ? | . | ? | 13µM* | ? | 3.5µM*
CCOc1ccc(NC(=O)CSc2nnc(Cc3csc(C)n3)o2)cc1 | -5% | . | -1% | 2% | -9% | 0%
COc1cc(OC)cc(C(=O)Nc2ccccc2-c2nnn(CC(=O)Nc3cc(C)on3)n2)c1 | 15% | . | ? | 0% | -5% | -3%
Cc1ccc(C)c(NC(=O)C(OC(=O)c2cc[n+]([O-])cc2)c2ccccc2)c1 (stereo unspecified) | 25% | . | -1% | -1% | -4% | -1%
Fc1cccc(-n2ncc3c2ncn2nc(COc4ccc(Cl)cc4)nc32)c1 | . | -2% | . | 3% | . | .
COc1cccc2sc(N)nc12 | 18% | 11% | 1% | 1% | -3% | -7%
Nc1nonc1-c1nc2ccccc2[nH]1 | ? | ? | 0% | -5% | -1% | -3%
O=C1CCCc2nc(N3CCc4ccccc43)ncc21 | ? | 13µM* | 3.3µM* | 2.7µM* | 3.2µM* | 1.6µM*
N#C/C(=C/c1cn(-c2ccccc2)nc1-c1cccc(OCc2ccc(F)cc2)c1)C(=O)NCCCn1ccnc1 | 15µM* | 13% | -7% | ? | -1% | -3%
COC(=O)CC1COc2ccccc2N1S(=O)(=O)c1ccc(Br)cc1 (stereo unspecified) | -17% | . | -4% | 1% | 0% | 6%
Cn1nnnc1SCCNCc1cc(Br)ccc1OCc1ccccc1Cl | . | -66% | . | -2% | . | .
O=C(NC1CCCCC1)c1cc2ccccc2cc1O | 22% | . | 4% | 17µM* | ? | 22%
O=C(Nc1ccc2nc(C3CC3)n(Cc3ccccc3)c(=O)c2c1)C1CC1 | ? | . | ? | -9% | 2.8µM* | 2.5µM*
Cc1ccccc1-c1nc2ccccc2[nH]1 | ? | 11µM* | ? | 17µM* | ? | ?
O=C(Nc1ccccc1C(F)(F)F)c1noc2c1CCCCC2 | . | 11µM* | . | 2.7µM* | . | .
CC1(c2ccc3c(c2)OCCO3)NC(=O)N(CC(=O)Nc2c(F)cccc2F)C1=O (stereo unspecified) | 17% | . | 5% | 3% | 1% | 4%
O=C(Cc1ccc2c(c1)OCCO2)c1c(O)cc(O)cc1O | ? | 11% | 17% | 27µM* | 27% | ?
Cc1ccc(C(=O)COC(=O)c2cnccn2)cc1C | 7% | 6% | 1% | 21µM* | 1% | 1%
CCNc1nc(N)c(C(=O)c2ccc(Cl)s2)s1 | ? | 20µM* | ? | 9.5µM* | ? | 3.5µM*
CN1C(=O)C(C)(C)c2cc(S(=O)(=O)N3CCCC3C(=O)NCc3ccc(F)cc3)ccc21 (stereo unspecified) | 2% | . | 0% | 6% | 0% | 2%
CC(=O)Nc1ccn(-c2ccccc2)n1 | ? | 16% | 5% | ? | 13% | 17%
O=C(NC1CCSc2ccccc21)c1cc([N+](=O)[O-])ccc1N1CCOCC1 (stereo unspecified) | 8% | . | 0% | 3% | 11% | 2%
Cc1cc2nn(-c3cccc4ccccc34)nc2cc1N | ? | 13µM* | 13µM* | 4.8µM* | ? | 2.8µM*
Cc1ccc(C(=O)Nc2cccc(Oc3ccccc3)c2)o1 | ? | 13% | ? | 19µM* | 29% | ?
CCN(CC)C(=O)C1CCN(S(=O)(=O)c2ccc3c(c2)CCCN3C(=O)C2CCC2)CC1 | 23µM* | . | -4% | 0% | 1% | -4%
CN(C)/C=C/C(=O)/C=C/c1ccc(Cl)cc1Cl | ? | 20µM* | ? | 12µM* | 2.2µM* | 1µM*
COC(=O)c1cc2c(C)c(C)c3ccccn3c-2c1C(=O)OC | ? | 0% | -3% | ? | -4% | 6%
